Measured values as given in PubChem BioAssay (NCATS).
Inconclusive results are not listed. Active and inactive are the calls of the source. Calls follow the shape of the dose curve; as a rule, active = well fitted inhibition curve with a large enough effect; inconclusive = small, poorly fitted or top-dose-only effect; inactive = no such curve, though single readings can be large or run the other way.

System: Zika virus NS2B-NS3 protease (unlinked complex)
Experiment: Primary screen GU Rhodamine qHTS for Zika virus inhibitors: Unlinked NS2B-NS3 protease assay (AID 1347159); also: nearly all actives have a fitted effect of over 60% in size
Details: Recombinant ZIKV NS2B-NS3 protease, Rhodamine110 substrate fluorescence; series mostly up to 107 µM
Procedure, shortened: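 Percent inhibition came from the 15-min rise in Rhodamine110 fluorescence (1.5 microM substrate, ~15% conversion), normalized to no-inhibitor and no-enzyme wells and Hill-fitted. Unlinked protease, 25 nM, pH 8.0 Tris buffer; compounds up to 114 microM, 15-min preincubation.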
Potency is read from the fitted curve at half-maximal effect.

SMILES	Potency
C=C1CCC2C(C)(C)CCCC2(C)C1CC/C(C)=C\CO (stereo not drawn)	17.8 µM (active)
CC(C)[C@@H](c1ccc(C(F)(F)F)cc1CN(Cc1cc(C(F)(F)F)cc(C(F)(F)F)c1)c1nnn(C)n1)N1CCC(C(=O)O)CC1	3.16 µM (active)
COc1ccc(C2=NC(c3ccc(Cl)cc3)C(c3ccc(Cl)cc3)N2C(=O)N2CCNC(=O)C2)c(OC(C)C)c1 (stereo not drawn)	inactive
Cc1sc2c(c1C)C(c1ccc(Cl)cc1)=N[C@@H](CC(=O)Nc1ccc(OCCOCCOCCOCCNc3cccc4c3C(=O)N(C3CCC(=O)NC3=O)C4=O)cc1)c1nnc(C)n1-2 (stereo partly drawn)	inactive
C=CC(C)(C)C12CC3C(=O)N4C(CC5(C(C)(C)C=C)c6ccccc6NC45)C(=O)N3C1Nc1ccccc12 (stereo not drawn)	inactive
CC1(C)CCC(C)(C)c2cc(C#Cc3ccc(C(=O)O)cc3)ccc21	1.58 µM (active)
C=C(C(=O)O)[C@@H]1CC=C(CCC(C)=O)[C@@H](C)CC1	56.2 µM (active)
CCC[C@@]1(CCc2ccccc2)CC(O)=C([C@H](CC)c2cccc(NS(=O)(=O)c3ccc(C(F)(F)F)cn3)c2)C(=O)O1	8.91 µM (active)
C#Cc1cccc(Nc2nc3cc(C(=O)O)ccc3c3cncnc23)c1	11.2 µM (active)
O=C1C[C@]23C=CCN4CCC5c6cc7c(cc6N1[C@@]5(CC2)C43)OCO7 (stereo partly drawn)	inactive
C=C[C@@]1(C)CCC2C(=CCC3[C@]2(C)CCC[C@@]3(C)C(=O)O)C1 (stereo partly drawn)	22.4 µM (active)
COc1ccc2nc3n[nH]c(C)c3c(NCCOCCO)c2c1	inactive
COc1ccnc(CS(=O)c2nc3cc(OC(F)F)ccc3[nH]2)c1OC (stereo not drawn)	inactive
